Results: ChEMBL document CHEMBL1961873, “Compounds: GSK PKIS; Assays: Nanosyn kinase panel” (2012)

Key:
[1] = biological target: Mitogen-activated protein kinase kinase kinase kinase 4 (Homo sapiens) (UniProt O95819); settings: at 1 µM;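 further: reported figure is an averaged inhibition value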
[2] = biological target: Dual specificity mitogen-activated protein kinase kinase 1 (Homo sapiens) (UniProt Q02750); settings: at 0.1 µM
[3] = biological target: Dual specificity mitogen-activated protein kinase kinase 1 (Homo sapiens) (UniProt Q02750); settings: at 1 µM
[4] = biological target: Misshapen-like kinase 1 (Homo sapiens) (UniProt Q8N4C8); settings: at 0.1 µM
Sequence of Misshapen-like kinase 1 (Homo sapiens) (Q8N4C8 whole entry, looked up): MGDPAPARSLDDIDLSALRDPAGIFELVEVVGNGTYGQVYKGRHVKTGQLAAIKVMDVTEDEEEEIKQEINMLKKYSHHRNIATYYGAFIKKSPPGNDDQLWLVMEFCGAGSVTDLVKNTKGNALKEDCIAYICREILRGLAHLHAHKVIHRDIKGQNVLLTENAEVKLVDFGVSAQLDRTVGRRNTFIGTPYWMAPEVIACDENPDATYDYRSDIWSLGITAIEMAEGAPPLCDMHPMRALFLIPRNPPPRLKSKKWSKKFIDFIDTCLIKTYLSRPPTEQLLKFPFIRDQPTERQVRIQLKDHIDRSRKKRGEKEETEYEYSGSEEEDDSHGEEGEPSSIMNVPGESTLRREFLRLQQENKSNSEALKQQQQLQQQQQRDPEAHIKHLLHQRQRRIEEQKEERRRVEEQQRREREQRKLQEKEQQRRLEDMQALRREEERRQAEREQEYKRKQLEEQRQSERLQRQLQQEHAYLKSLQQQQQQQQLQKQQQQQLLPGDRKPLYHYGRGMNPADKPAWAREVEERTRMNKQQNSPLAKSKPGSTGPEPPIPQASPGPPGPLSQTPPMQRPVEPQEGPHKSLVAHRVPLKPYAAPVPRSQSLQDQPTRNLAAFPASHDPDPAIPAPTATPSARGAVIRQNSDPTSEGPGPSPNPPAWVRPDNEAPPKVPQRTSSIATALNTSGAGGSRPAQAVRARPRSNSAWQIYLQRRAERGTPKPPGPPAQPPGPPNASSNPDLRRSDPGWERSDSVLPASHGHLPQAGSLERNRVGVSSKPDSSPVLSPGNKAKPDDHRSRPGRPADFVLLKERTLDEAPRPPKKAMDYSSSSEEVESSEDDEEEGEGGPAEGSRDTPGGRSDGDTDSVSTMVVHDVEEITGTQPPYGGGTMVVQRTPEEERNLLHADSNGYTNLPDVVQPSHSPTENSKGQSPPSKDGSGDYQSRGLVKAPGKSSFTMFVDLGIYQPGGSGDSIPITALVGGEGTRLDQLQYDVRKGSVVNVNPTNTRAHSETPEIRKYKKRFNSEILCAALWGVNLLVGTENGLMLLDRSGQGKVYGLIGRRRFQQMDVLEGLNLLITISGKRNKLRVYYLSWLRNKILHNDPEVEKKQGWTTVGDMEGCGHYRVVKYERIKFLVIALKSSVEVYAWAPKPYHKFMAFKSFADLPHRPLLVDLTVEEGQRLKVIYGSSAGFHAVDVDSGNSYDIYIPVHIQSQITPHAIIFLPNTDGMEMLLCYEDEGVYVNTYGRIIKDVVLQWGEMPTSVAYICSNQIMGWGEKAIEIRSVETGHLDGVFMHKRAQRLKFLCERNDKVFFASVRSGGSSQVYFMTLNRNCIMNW

[5] = biological target: Misshapen-like kinase 1 (Homo sapiens) (UniProt Q8N4C8); settings: at 1 µM
[6] = biological target: T1, Serine/threonine-protein kinase 4 (Homo sapiens) (UniProt Q13043); settings: at 0.1 µM
T1 sequence (whole entry): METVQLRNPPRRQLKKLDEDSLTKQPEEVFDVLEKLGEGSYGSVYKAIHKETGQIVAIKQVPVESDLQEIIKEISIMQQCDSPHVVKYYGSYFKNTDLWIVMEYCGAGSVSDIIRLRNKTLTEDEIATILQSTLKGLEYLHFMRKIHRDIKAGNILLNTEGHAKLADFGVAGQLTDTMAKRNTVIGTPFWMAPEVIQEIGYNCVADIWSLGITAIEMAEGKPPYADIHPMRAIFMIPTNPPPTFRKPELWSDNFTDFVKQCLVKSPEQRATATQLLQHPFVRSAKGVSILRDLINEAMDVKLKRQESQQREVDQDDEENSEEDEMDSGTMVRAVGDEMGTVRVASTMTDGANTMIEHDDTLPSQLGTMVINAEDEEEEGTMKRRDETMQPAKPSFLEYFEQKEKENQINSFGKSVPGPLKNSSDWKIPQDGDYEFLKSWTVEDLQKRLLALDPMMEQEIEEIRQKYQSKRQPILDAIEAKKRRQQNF

[7] = biological target: T1, Serine/threonine-protein kinase 4 (Homo sapiens); settings: at 1 µM
[8] = biological target: T2, Serine/threonine-protein kinase 3 (Homo sapiens) (UniProt Q13188); settings: at 0.1 µM
T2 sequence (whole entry): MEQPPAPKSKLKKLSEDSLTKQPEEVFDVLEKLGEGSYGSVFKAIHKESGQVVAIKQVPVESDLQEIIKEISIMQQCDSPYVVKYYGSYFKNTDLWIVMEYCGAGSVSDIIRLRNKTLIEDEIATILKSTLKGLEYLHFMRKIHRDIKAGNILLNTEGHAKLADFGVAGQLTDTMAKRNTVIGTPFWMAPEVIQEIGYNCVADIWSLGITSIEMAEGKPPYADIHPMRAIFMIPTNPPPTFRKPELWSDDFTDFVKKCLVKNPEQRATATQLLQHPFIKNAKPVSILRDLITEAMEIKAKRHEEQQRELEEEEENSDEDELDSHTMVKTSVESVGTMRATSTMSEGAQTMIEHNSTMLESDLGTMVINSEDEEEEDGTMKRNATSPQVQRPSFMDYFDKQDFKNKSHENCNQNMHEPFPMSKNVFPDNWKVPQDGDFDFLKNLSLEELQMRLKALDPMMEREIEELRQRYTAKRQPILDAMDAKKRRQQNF

[9] = biological target: T2, Serine/threonine-protein kinase 3 (Homo sapiens); settings: at 1 µM
[10] = biological target: Serine/threonine-protein kinase 26 (Homo sapiens) (UniProt Q9P289); settings: at 0.1 µM
Sequence of Serine/threonine-protein kinase 26 (Homo sapiens) (Q9P289 2-416 limits assumed): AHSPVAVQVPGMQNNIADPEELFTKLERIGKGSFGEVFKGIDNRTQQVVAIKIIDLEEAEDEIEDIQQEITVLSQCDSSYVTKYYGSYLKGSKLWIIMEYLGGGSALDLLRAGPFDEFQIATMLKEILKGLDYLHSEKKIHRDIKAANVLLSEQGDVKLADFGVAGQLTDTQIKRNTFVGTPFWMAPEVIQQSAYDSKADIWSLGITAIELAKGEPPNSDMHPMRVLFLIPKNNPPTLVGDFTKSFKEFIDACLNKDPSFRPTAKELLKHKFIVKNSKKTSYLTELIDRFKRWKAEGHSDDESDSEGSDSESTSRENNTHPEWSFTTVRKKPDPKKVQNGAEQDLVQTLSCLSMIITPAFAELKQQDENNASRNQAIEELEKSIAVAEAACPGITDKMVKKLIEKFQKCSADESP

[11] = biological target: Serine/threonine-protein kinase 26 (Homo sapiens) (UniProt Q9P289); settings: at 1 µM
[12] = biological target: Serine/threonine-protein kinase PAK 1 (Homo sapiens) (UniProt Q13153); settings: at 0.1 µM
[13] = biological target: Serine/threonine-protein kinase PAK 1 (Homo sapiens) (UniProt Q13153); settings: at 1 µM
[14] = biological target: Serine/threonine-protein kinase PAK 2 (Homo sapiens) (UniProt Q13177); settings: at 0.1 µM
Sequence of Serine/threonine-protein kinase PAK 2 (Homo sapiens) (Q13177 whole entry): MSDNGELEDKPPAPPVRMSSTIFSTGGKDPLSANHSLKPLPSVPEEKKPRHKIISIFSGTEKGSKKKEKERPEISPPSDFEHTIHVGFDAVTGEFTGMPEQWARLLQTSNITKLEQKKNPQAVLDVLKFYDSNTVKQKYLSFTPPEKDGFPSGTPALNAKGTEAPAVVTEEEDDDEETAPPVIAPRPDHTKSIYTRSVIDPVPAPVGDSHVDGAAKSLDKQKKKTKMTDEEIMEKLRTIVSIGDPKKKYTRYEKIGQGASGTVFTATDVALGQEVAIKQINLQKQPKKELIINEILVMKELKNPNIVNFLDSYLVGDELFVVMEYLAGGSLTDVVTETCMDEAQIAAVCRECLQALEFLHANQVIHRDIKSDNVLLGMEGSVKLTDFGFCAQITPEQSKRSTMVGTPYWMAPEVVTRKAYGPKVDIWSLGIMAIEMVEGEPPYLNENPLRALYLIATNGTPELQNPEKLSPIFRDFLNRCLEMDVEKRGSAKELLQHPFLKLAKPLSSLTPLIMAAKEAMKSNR

[15] = biological target: Serine/threonine-protein kinase PAK 2 (Homo sapiens) (UniProt Q13177); settings: at 1 µM
[16] = biological target: Serine/threonine-protein kinase PAK 3 (Homo sapiens) (UniProt O75914); settings: at 0.1 µM
[17] = biological target: Serine/threonine-protein kinase PAK 3 (Homo sapiens) (UniProt O75914); settings: at 1 µM
[18] = biological target: Serine/threonine-protein kinase PAK 5 (Homo sapiens) (UniProt Q9P286); settings: at 0.1 µM
[19] = biological target: Serine/threonine-protein kinase PAK 5 (Homo sapiens) (UniProt Q9P286); settings: at 1 µM
[20] = biological target: Serine/threonine-protein kinase PAK 6 (Homo sapiens) (UniProt Q9NQU5); settings: at 0.1 µM;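 further: mean PAK6 inhibition reported from the GSK PKIS screen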
Sequence of Serine/threonine-protein kinase PAK 6 (Homo sapiens) (Q9NQU5 whole entry, looked up): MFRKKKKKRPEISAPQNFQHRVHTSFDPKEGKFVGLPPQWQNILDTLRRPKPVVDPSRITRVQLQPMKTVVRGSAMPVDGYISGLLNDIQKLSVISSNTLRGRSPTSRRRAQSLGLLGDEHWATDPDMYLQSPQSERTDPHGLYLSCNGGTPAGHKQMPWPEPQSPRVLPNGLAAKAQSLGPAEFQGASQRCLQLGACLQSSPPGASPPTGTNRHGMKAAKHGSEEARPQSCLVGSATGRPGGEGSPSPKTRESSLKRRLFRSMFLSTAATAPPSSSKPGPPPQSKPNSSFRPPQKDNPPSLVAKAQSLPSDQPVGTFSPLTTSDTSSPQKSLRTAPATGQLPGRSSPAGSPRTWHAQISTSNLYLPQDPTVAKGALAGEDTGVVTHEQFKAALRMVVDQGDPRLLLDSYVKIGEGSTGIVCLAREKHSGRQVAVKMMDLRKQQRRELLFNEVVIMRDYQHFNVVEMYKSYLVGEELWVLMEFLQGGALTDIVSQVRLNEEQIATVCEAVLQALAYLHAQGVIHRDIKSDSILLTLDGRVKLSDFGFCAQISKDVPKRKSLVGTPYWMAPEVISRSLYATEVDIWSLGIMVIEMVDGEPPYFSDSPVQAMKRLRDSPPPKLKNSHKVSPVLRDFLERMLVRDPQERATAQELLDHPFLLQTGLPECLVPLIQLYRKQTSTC

Sequence of Mitogen-activated protein kinase kinase kinase kinase 4 (Homo sapiens) (O95819 2-1239 limits assumed): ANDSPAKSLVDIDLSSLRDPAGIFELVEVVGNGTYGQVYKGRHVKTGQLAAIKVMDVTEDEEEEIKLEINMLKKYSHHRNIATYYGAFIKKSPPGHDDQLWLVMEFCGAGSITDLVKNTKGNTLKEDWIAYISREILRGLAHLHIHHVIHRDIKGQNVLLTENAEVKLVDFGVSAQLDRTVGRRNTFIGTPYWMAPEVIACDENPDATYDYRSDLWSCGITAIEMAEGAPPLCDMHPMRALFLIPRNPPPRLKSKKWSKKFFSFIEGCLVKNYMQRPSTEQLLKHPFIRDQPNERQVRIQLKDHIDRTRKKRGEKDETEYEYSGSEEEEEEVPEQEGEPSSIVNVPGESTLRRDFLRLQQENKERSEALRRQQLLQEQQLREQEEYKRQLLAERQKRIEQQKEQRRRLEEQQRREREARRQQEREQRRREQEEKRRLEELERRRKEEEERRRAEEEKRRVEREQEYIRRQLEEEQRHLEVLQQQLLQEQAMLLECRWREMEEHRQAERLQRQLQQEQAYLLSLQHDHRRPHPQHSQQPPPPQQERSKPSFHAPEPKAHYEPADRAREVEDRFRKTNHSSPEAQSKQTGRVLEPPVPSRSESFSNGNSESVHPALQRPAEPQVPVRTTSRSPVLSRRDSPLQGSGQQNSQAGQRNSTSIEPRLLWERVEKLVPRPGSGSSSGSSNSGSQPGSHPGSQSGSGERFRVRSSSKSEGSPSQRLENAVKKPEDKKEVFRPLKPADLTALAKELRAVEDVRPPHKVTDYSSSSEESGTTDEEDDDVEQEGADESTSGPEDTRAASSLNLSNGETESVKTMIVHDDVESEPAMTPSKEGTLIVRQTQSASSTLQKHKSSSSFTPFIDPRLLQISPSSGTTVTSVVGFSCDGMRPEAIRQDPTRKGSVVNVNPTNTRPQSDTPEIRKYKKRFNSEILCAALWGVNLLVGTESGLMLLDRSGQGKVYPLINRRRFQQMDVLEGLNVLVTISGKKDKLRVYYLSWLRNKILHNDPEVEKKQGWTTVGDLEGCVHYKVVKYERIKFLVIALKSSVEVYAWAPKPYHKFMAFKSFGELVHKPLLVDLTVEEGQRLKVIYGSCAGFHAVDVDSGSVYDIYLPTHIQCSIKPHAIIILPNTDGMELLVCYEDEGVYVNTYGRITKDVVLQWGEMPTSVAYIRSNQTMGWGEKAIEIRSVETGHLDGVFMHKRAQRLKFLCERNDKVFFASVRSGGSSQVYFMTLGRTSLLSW
Sequence of Dual specificity mitogen-activated protein kinase kinase 1 (Homo sapiens) (Q02750 whole entry): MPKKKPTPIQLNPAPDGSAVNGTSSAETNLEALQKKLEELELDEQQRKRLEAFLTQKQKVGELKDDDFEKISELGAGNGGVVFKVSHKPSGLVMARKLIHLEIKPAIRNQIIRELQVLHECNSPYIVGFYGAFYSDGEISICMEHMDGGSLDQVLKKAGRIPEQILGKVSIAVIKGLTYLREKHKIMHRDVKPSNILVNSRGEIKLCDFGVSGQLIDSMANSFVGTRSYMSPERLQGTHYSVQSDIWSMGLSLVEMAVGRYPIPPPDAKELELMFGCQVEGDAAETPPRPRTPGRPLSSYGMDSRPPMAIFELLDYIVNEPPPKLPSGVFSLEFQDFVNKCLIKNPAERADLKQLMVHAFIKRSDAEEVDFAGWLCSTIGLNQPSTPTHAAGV

Compound	inhibition [1] [%]	inhibition [2] [%]	inhibition [3] [%]	inhibition [4] [%]	inhibition [5] [%]	inhibition [6] [%]	inhibition [7] [%]	inhibition [8] [%]	inhibition [9] [%]	inhibition [10] [%]	inhibition [11] [%]	inhibition [12] [%]	inhibition [13] [%]	inhibition [14] [%]	inhibition [15] [%]	inhibition [16] [%]	inhibition [17] [%]	inhibition [18] [%]	inhibition [19] [%]	inhibition [20] [%]
c1ccc(-c2nc3n(c2-c2ccc4c(c2)OCO4)CCC3)nc1	6.59	1.98	1.68	3.49	6.24	0.85	1.63	1.29	1.9	0.34	-1.91	3.44	6.33	-0.09	-0.63	1.57	2.08	3.16	-0.63	4.69
COc1cc(/C=N/Nc2ncnc3[nH]ncc23)ccc1O	38.5	3.54	3.75	6.75	25.1	6.37	19.5	5.9	15.1	-1.06	5.4	1.82	6.64	2.22	1.35	4.08	4.44	10.5	11.8	-5.57
CN1CCC(n2cnc(-c3ccc(F)cc3)c2-c2ccnc(Nc3ccccc3)n2)CC1	41.2	3.25	4.26	8.59	41.2	3.25	6.2	1.1	3.6	0.76	5.17	1.24	4.02	0.86	-0.38	2.18	2.38	-3.93	4.44	-9.85
CNC(=O)c1cccc(C#Cc2cncnc2Nc2ccc(OCc3cccc(F)c3)c(Cl)c2)c1	5.4	0.1	1.05	-0.5	5.14	4.83	8.84	5.85	7.85	0.31	4.41	2.05	1.45	0.68	1.72	-0.16	0.51	7.61	-2.53	9.54
CCn1c(-c2nonc2N)nc2cnc(Oc3cccc(NC(=O)c4ccc(N(C)C)cc4)c3)cc21	29.4	1.11	2.61	3.19	28.2	-0.06	1.47	0.98	2.32	-1.48	0.84	3.97	6.82	0.04	0.22	1.76	2.25	2.13	-2.93	2.57
CC(=O)Nc1cccc(C#Cc2cncnc2Nc2ccc(OCc3cccc(F)c3)c(Cl)c2)c1	2.59	2.07	3.13	2.21	3.87	3.97	5.79	4.97	2.1	1.4	-0.92	3.48	6.05	2.19	1.41	2.92	3.79	-5.54	1.62	2.97
CC1=C(C(=O)Nc2cc(Cl)c3[nH]ncc3c2)C(c2ccc(C(F)(F)F)cc2)CC(=O)N1 (stereo not given)	10.2	9.84	35.5	4.68	9.18	3.11	5.19	1.89	4.7	0.06	8.39	3.76	4.55	0.71	2.32	4.06	3.69	0.42	4.84	-4.08
